The values that follow come from PubChem BioAssay AID1851 (National Center for Advancing Translational Sciences (NCATS), 2009).

“And” between values parts separate entries of the source, which are not always exact repeats. Identical values can stand only once. Out of some 16,000 compounds screened, about 5,700 (36%) were called active. Not shown: some 24% with an inconclusive outcome. Calls follow the shape of the dose curve; as a rule, active = well fitted curve in the direction sought with a large enough effect; inconclusive = small, poorly fitted or top-dose-only effect, or effect the other way; inactive = no such curve, though single readings can be large or run the other way. This is one part of the list. The source holds several records for some structures; these can differ, active in one and inactive in another.

For orientation: AC50 means the concentration giving half of the maximal activity seen.
% is scaled to controls: 0 for no effect and ±100 for the full control effect.

In this experiment the target is Cytochrome P450 1A2 (Homo sapiens) (UniProt P05177). Put plainly: Cytochrome panel assay with activity outcomes. Conditions: recombinant CYP, pro-luciferin dealkylation, luminescence, p450-cyp1a2; series mostly up to 57.1 µM.
Chain of Cytochrome P450 1A2 (Homo sapiens) (P05177 whole entry, looked up): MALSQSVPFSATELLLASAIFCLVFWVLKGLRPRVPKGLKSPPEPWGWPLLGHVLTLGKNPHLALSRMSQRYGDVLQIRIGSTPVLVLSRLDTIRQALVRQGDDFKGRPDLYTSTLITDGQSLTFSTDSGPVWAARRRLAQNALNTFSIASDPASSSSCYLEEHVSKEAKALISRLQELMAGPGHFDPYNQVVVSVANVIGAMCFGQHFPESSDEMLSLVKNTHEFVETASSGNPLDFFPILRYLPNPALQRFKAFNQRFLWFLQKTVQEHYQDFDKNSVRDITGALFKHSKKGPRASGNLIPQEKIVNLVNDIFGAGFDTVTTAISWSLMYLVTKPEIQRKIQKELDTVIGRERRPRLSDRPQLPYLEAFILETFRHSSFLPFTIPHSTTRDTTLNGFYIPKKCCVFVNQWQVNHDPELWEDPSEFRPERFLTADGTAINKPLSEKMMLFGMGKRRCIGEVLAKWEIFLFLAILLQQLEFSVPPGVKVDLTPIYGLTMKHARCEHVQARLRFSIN
`O=c1c2c(-c3cccs3)csc2[nH]c(=S)n1-c1ccccc1`: the AC50 is 12.6 µM (active). As to `CO[C@@H]1COC(=O)[C@H]2CCCN2C(=O)[C@@H](C)COC(=O)[C@H](COCc2ccccc2)NC(=O)C/C=C\[C@H]1C`, the activity, negative = inhibition was -3.84% [at 11.4 µM] (inactive).

`C=CC[C@@H]1C=C[C@H](O/N=C\[C@@H](C)[C@H](OCc2ccccc2)C(C)C)[C@H](CO)O1`: the activity, negative = inhibition was 9.01% [at 11.4 µM] (inactive). For the molecule `Cc1nn(C)c(Cl)c1NC(=O)OCc1ccc(Cl)cc1Cl`, the half-maximal activity concentration (AC50) is 5.01 µM (active). The same measure, in the same setting: the value for `Cc1ccc(NC(=O)c2cccc(N(C)C)c2)cc1NC(=O)c1ccc(O)cc1` was 1.26 µM (active); that for `Cc1ccc(C)c(Nc2nc3nonc3nc2N2CCOCC2)c1` was 5.01 µM (active).

In the case of `CCOc1ccccc1Oc1c(C)oc2cc(OC(=O)c3ccco3)ccc2c1=O`, the AC50 result was “inactive”. Still for that read-out and setting: the value for `OCCN1CCN(CCC=C2c3ccccc3Sc3ccc(Cl)cc32)CC1` was 15.8 µM (active); that for `CC(C)NC(=O)N1CC2(CCN(S(=O)(=O)c3ccccc3)CC2)C1` was “inactive”. Regarding `COC(=O)[C@@]1(Cc2ccccc2)[C@@H]2C(=CC(=O)[C@H]2CC(=O)C(=O)N(C)C)CN1C(=O)c1ccccc1`, the AC50 entry was “inactive”. Consider `N[C@@](CC(=O)O)(Cc1ccccc1)C(=O)O`, for which the activity, negative = inhibition was -13.4% [at 2.29 µM] (inactive). Turning to `CN(C)c1ncc2ncc(=O)n(CCC#N)c2n1`, the AC50 is 12.6 µM (active). Still for that read-out and setting: the value for `O=[N+]([O-])c1ccc(C2=Nn3c(nnc3-c3ccc(Cl)cc3)SC2)o1` was 0.158 µM (active); that for `O=C(c1ccncc1)N1CCC2(CC1)CN(c1ccc(-c3ccccc3)cc1)C2` was “inactive”.

Take `COCC(=O)N1CCC2(CC1)CN(C(c1ccccc1)c1ccccc1)C2`: the AC50 result is “inactive”. `N#Cc1c(Cl)cccc1-n1ccnc1`: the AC50 was 1 µM (active). Still for that read-out and setting: the value for `Cc1ccc(CC(=O)N2CC(C)OC(C)C2)cc1` (configuration not stated) was “inactive”; that for `Cc1ccc(C)c(N(CC(=O)NC2CCCC2)C(=O)c2cc3cc4cccc(C)c4nc3s2)c1` was “inactive”; that for `O=C(O)CCCCCCCC(=O)O` was “inactive”. As for `CCOC(=O)C(=CNc1ncccc1C)C(=O)OCC`, the AC50 is 1.12 µM (active). Still for that read-out and setting: the value for `Cc1cccc(OCC(=O)N/N=C\C=C\c2ccc3c(c2)OCO3)c1C` was 5.01 µM (active); that for `O=C(O)c1cc2cc(Cc3cccnc3)ccc2o1` was “inactive”. For the molecule `O=C(c1cnccn1)N1CCC[C@@]2(CCN(c3ccncc3)C2)C1`, the AC50 entry is “inactive”.

In the case of `Oc1ccccc1-c1nnc(-c2ccc(C(F)(F)F)cc2)o1`, the AC50 was 5.01 µM (active). For the molecule `CSc1nncc(/C(C)=N\Nc2ccccc2)n1`, the concentration at half-maximal activity (AC50) is 12.6 µM (active). For the molecule `CCCCOc1ccc(C(=O)CCN2CCCCC2)cc1`, the concentration at half-maximal activity (AC50) was 3.16 µM (active). In the case of `Cn1c(C(=O)N2COCC2(C)C)cc2c(=O)n3ccccc3nc21`, the concentration at half-maximal activity (AC50) was 6.31 µM (active). Turning to `Cc1[nH]nc(Nc2ccccc2)c1[N+](=O)[O-]`, the AC50 was 1 µM (active). On the same count and under the same terms, the value for `COc1ccc(C2C(C(=O)N3CCOCC3)c3ccccc3C(=O)N2c2ccc(OC)cc2)cc1` (configuration not stated) was “inactive”; that for `CCCCOC(=S)NC(=O)c1sc2ccccc2c1Cl` was 2 µM (active). As for `O=C(Nc1cccnc1)c1ccc2snnc2c1`, the AC50 was 0.0631 µM (active). For `FC(F)(F)c1ccccc1-c1nccc(N2CCNCC2)n1`, the AC50 was 10 µM (active). Turning to `CC(C)(C)c1ccc(OCC(=O)O)c(Cl)c1`, the activity, negative = inhibition is -16.2% [at 11.4 µM] (inactive). For `COc1cccc(Nc2ncc3ncc(=O)n(C)c3n2)c1`, the AC50 is 1.58 µM (active). In the case of `N#CCCn1nnc2ccccc21`, the AC50 result was “inactive”. Take `CCOC(=O)c1[nH]c2ccc(Cl)cc2c1-c1ccccc1`: the concentration at half-maximal activity (AC50) was 0.398 µM (active). For the molecule `Cc1ccc(NC(=O)CCC(=O)c2ccc(F)cc2)cc1Cl`, the AC50 is 6.31 µM (active).

`O=C(c1csnn1)N1CCC2(CC1)CCN(c1ncccn1)CC2`: the AC50 result is “inactive”. As for `COC(=O)N1CCC2(CC1)CN(C(c1ccccc1)c1ccccc1)C2`, the AC50 result was “inactive”. For the molecule `O=C(CCn1c(=S)[nH]c2ccccc2c1=O)NCCCN1CCOCC1`, the AC50 entry is “inactive”.

In the case of `CC1=C(\C=C/C(C)=C/C=C\C(C)=C\C(=O)O)C(C)(C)CCC1`, the AC50 entry is “inactive and 20 µM (active)”.

Consider `O=C(N/N=C\c1ccc(Sc2ccccn2)o1)c1cccc(Br)c1`, for which the concentration at half-maximal activity (AC50) is 15.8 µM (active).

Take `Cc1ccc(-c2nnn(CC(=O)N(c3ccccc3)C(C(=O)NCC3CCCO3)c3ccc(Cl)cc3)n2)cc1` (configuration not stated): the AC50 entry was “inactive”. Regarding `C[C@@H](CCc1ccccc1)NC[C@H](O)c1ccc(O)c(C(N)=O)c1`, the activity, negative = inhibition is -17.9% [at 25.6 µM] (inactive).

In the case of `CO[C@@H]1COC(=O)C/C=C\[C@@H](C)COC(=O)[C@H](Cc2ccccc2)NC(=O)C/C=C\[C@H]1C`, the activity, negative = inhibition is 5.59% [at 11.4 µM] (inactive).

Turning to `Cc1ccc(C)c(-c2cc(C(=O)NCc3cccs3)c3ccccc3n2)c1`, the half-maximal activity concentration (AC50) was 2.24 µM (active). As for `Cc1ccc(NC(=O)CN(C)C(=O)CSc2n[nH]c(N)n2)cc1`, the AC50 result is “inactive”. Still for that read-out and setting: the value for `COc1ccc(CCC(C)Nc2cccc(F)c2)cc1` (configuration not stated) was 3.55 µM (active). As to `CN1CCN(CC(=O)N2c3ccccc3Sc3cc4ccccc4cc32)CC1`, the activity, negative = inhibition is -21.6% [at 2.29 µM] (inactive). On to `COc1cccc(Nc2ncc3nc(-c4ccccc4)c(=O)n(C)c3n2)c1`, for which the AC50 was 3.16 µM (active). In the case of `C=CC(=O)NC(NC(=O)C=C)c1ccc(Br)cc1`, the AC50 result was “inactive”. In the case of `CCCC(=O)N1CCN(c2ccc(NC(=O)c3sc4ccccc4c3Cl)cc2)CC1`, the AC50 result was “inactive”. For the molecule `CCCCN(C)CCCNC(=O)CCn1nc(-c2ccccc2)ccc1=O`, the AC50 result was “inactive”. For `Cc1ccc(S(=O)(=O)N[C@H]2COC(=O)[C@@H](Cc3ccccc3)NC(=O)[C@@H](C)COC(=O)C/C=C\[C@@H]2C)cc1`, the activity, negative = inhibition was -7.75% [at 11.4 µM] (inactive) and -3.67% [at 11.4 µM] (inactive).

As to `Cc1ccnc(NS(=O)(=O)c2ccc(NC(=O)C3CCCNC3=O)cc2)n1` (configuration not stated), the AC50 entry is “inactive”. Regarding `CC(=O)OC[C@H]1O[C@@H](ON=C(C)C)[C@H](OC(C)=O)[C@@H](OC(C)=O)[C@H]1OC(C)=O`, the activity, negative = inhibition is -5.84% [at 11.4 µM] (inactive). Consider `Cc1ccccc1-n1nc2c(c1NC(=O)c1c(-c3ccccc3Cl)noc1C)CSC2`, for which the AC50 entry is “inactive”. For `COC(=O)C1=C(CSc2nncn2C)NC(=O)NC1c1ccc(F)cc1` (configuration not stated), the AC50 entry is “inactive”.

`O=C(Nc1ccc(S(=O)(=O)N2CCCCC2)cc1)c1ccc(CN2CCc3ccccc3C2)cc1`: the AC50 entry was “inactive”. As for `O=[N+]([O-])c1ccc(N2CCOCC2)nc1`, the AC50 was 11.2 µM (active).

On to `CCN1CCN(CCCNC(=O)C(NC(=O)C2CCC(C)CC2)C(C)C)CC1` (configuration not stated), for which the AC50 result is “inactive”. The same measure, in the same setting: the value for `COC(=O)C(C)Sc1ccc2nnc(-c3ccc(F)cc3)n2n1` (configuration not stated) was 0.794 µM (active); that for `Cc1cnc(CNc2ncnc3ccc(-c4ccccc4C(F)(F)F)cc23)cn1` was 12.6 µM (active). As to `O=Nc1c(-c2c(O)[nH]c3ccccc23)[nH]c2ccccc12`, the concentration at half-maximal activity (AC50) is 0.0316 µM (active). As to `Cc1ccc(C)c(S(=O)(=O)NCc2ccc(C(=O)N3CCC(Cc4ccccc4)CC3)cc2)c1`, the AC50 result is “inactive”. Take `COc1cccc(Cn2c(=O)c(-c3cccs3)nc3cnc(OC)nc32)c1`: the AC50 is 3.16 µM (active). As for `CCN1C(=O)[C@H]2[C@@H]3[C@H](O)C=CC(=O)[C@H]3CC[C@H]2C1=O`, the activity, negative = inhibition was -16.7% [at 11.4 µM] (inactive). As to `CN(C(=O)c1cnc(N2CCN(c3ncccn3)CC2)c2ccccc12)c1ccc(Cl)cc1`, the AC50 was 15.8 µM (active). `CCOc1ccc2[nH]c(=O)c(CN(CCc3ccccc3)C(=O)N3CCCC3)cc2c1`: the half-maximal activity concentration (AC50) is 14.1 µM (active). On to `CCCc1nnc(NC(=O)c2cccs2)s1`, for which the half-maximal activity concentration (AC50) was 0.631 µM (active). For `Cn1nc(C(=O)NC2CCCCC2)c2ccccc2c1=O`, the concentration at half-maximal activity (AC50) is 12.6 µM (active).

In the case of `CC(C)CSC[C@@H]1O[C@H](n2cnc3c(N)nccc32)[C@H](O)[C@@H]1O`, the activity, negative = inhibition is 3.41% [at 11.4 µM] (inactive). As for `CC(C)CN1CC[C@@]2(CCCN(S(=O)(=O)c3ccccc3)C2)C1`, the AC50 is 25.1 µM (active). Still for that read-out and setting: the value for `CNC(=O)/C=C1\NC(C)(C)Cc2c1ccc1ccccc21` was 6.31 µM (active). Same read-out and setting: the value for `O=C(OCCNC(=O)c1ccc2ccccc2n1)c1ccc(F)cc1` was 1.12 µM (active). Consider `Cc1ccccc1-c1nc(Nc2ccncc2)c2ccccc2n1`, for which the concentration at half-maximal activity (AC50) is 0.794 µM (active). As to `CCN1CCN(CCC(=O)Nc2cccc(OC)c2)CC1`, the AC50 result is “inactive”.

Turning to `CCCCNC(=S)NNC(=O)c1csc2c1CCC(C)C2` (configuration not stated), the AC50 is 14.1 µM (active).

Take `CO[C@]1(NC(=O)[C@H](C(=O)O)c2ccc(O)cc2)C(=O)N2C(C(=O)O)=C(CSc3nnnn3C)CO[C@H]21`: the AC50 entry was “inactive”. Take `CN(Cc1cnc2nc(N)nc(N)c2n1)c1ccc(C(=O)N[C@H](CCC(=O)O)C(=O)O)cc1`: the AC50 result was “inactive”. For the molecule `CC1(C)[C@@H]2CC[C@]1(CC(=O)O)[C@H](Cl)C2`, the activity, negative = inhibition is -14.2% [at 11.4 µM] (inactive). On to `CO[C@@H]1COC(=O)[C@H](COCc2ccccc2)NC(=O)C/C=C\[C@@H](C)[C@H](OC)COC(=O)[C@@H](C)NC(=O)C/C=C\[C@H]1C`, for which the activity, negative = inhibition is 3.31% [at 11.4 µM] (inactive). Turning to `CCOC(=O)C1=C(c2ccccc2)N=c2s/c(=C\c3cc(OC)c(OC)c(OC)c3)c(=O)n2C1c1cccs1` (configuration not stated), the AC50 result was “inactive”.

Regarding `CCOC(=O)c1sc(NC(=O)CSc2nc(C)cc(C)n2)c(C#N)c1C`, the half-maximal activity concentration (AC50) was 10 µM (active).

For `O=C(c1cccc(F)c1)N1CCC2(CCCN(c3ccc(-c4ccccc4)cc3)C2)CC1`, the AC50 is 15.8 µM (active). Turning to `Cc1ncn(-c2ccccc2O)c1C`, the AC50 is 0.794 µM (active). With `Cc1cc2c(nc1C)CCCCN2C[C@H](O)CN1CCCc2nc(-c3ccc(Br)cc3)ccc21`, the activity, negative = inhibition is -8.63% [at 11.4 µM] (inactive).

For the molecule `Cc1cc(C)cc(N(C(=O)C2CCCC2)C2C=CS(=O)(=O)C2)c1` (configuration not stated), the AC50 result is “inactive”. For `CCCC[C@@H]1C[C@H]1C(NC(=O)c1cccs1)c1ccccc1C(F)(F)F` (some centres not stated), the AC50 is 6.31 µM (active).

On to `S=c1[nH]nc(-c2ccncc2)n1CC1CCCO1` (configuration not stated), for which the AC50 result is “inactive”. Consider `CCn1c(=N)c(S(=O)(=O)c2ccc(F)cc2)cc2c(=O)n3ccccc3nc21`, for which the AC50 is 1.58 µM (active).

Regarding `O=C(Nc1ccccc1)N1CCCC2(CCN(C(=O)c3ccco3)CC2)C1`, the AC50 was 20 µM (active).

In the case of `Cc1ccc(-c2csc(NC(=S)NC(=O)/C=C/c3ccco3)n2)cc1`, the half-maximal activity concentration (AC50) is 5.62 µM (active). The same measure, in the same setting: the value for `COc1ccc2[nH]cc(CCNc3ncncc3-c3cccnc3)c2c1` was 0.316 µM (active); that for `Nc1c(-c2cccs2)cnn1-c1nc(-c2ccc(Cl)cc2Cl)cs1` was 1.26 µM (active); that for `Cc1noc(C)c1-c1nccc(N(C)C)n1` was 0.631 µM (active). Turning to `CCC/C=C(\CCC)C(NS(=O)(=O)c1ccc(C(F)(F)F)cc1)c1ccc(C(=O)OC)cc1` (configuration not stated), the AC50 result was “inactive”.
